Tests used:
[1] = system: Vero E6 infected with SARS-CoV-2; assay: morphology score (similarity to uninfected cells); higher = more like uninfected cells; details: 24 h
[2] = system: Vero E6 infected with SARS-CoV-2; assay: SARS-CoV-2 infection rate relative to infected DMSO; higher = more infection, active = 60 or less; details: 24 h

| SMILES | morphology score [1] | SARS-CoV-2 infection rate [2] |
| --- | --- | --- |
| Cc1c[nH]c(=O)n(CCCN2CCN(c3ccccc3OCC(F)(F)F)CC2)c1=O (10 µM) | 0.0456 | 111% (inactive) |
| CCOCCn1c(N2CCCN(C)CC2)nc2ccccc21 [emedastine] (10 µM) | 0.137 | 100% (inactive) |
| COc1cc2c(cc1OC(C)C)[C@H](c1ccc(Cl)cc1)N(c1ccc(N(C)C[C@H]3CC[C@H](N4CCN(C)C(=O)C4)CC3)cc1)C(=O)C2 (0.833333 µM) | 0.244 | 93.5% (inactive) |
| NC(=O)CN1CC(O)CC1=O (stereo not drawn) [oxiracetam] (10 µM) | -0.00498 | 107% (inactive) |

Reference: the supplement of paper PMC13380429
